# Data published in PubChem BioAssay (EPA / NIEHS).
# Inconclusive results are not listed. Calls of active or inactive are those of the source. The calls were made as follows, unless noted: active = hit-call score of the fitted dose curve at least 0.9, where 1 is the maximum; inconclusive = response in the unintended direction; inactive = score below 0.9.
# Assays:
# [1] = ATG_TAL_CIS: Attagene CIS-FACTORIAL HepG2 Assay for human TAL Basal Promoter (AID 2282966; active = hit-call score of the fitted dose curve at least 0.9, where 1 is the maximum; inactive = score below 0.9;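 also: background control endpoint measuring basal TAL promoter reporter mRNA not a specific factor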); settings: HepG2 Attagene cis-factorial TAL promoter reporter; actives raise or lower the signal
# How it was run: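 Human hepatoma HepG2 cells, transfected with promoter-regulated reporter units, were treated 24 h. Reporter transcript levels, measured through RT-PCR and capillary electrophoresis, were fitted for gain or loss relative to DMSO.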
# [2] = ATG_TGFb_CIS: Attagene CIS-FACTORIAL HepG2 Assay for human Transforming Growth Factor (TGF) (AID 2282967; active = hit-call score of the fitted dose curve at least 0.9, where 1 is the maximum; inactive = score below 0.9); settings: HepG2 Attagene CIS TGFb reporter, mRNA transcription; actives raise or lower the signal
# How it was run: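 Multiplexed cis-reporter HepG2 system, 24 h treatment; mRNA induction read by fluorescence after RT-PCR and CE; DMSO negative control, bidirectional curve fitting.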
# [3] = ATG_VDRE_CIS: Attagene CIS-FACTORIAL HepG2 Assay for human Vitamin D Receptor Element (VDRE) (AID 2282968; active = hit-call score of the fitted dose curve at least 0.9, where 1 is the maximum; inactive = score below 0.9); settings: HepG2 VDRE cis-reporter transcription, actives raise or lower the signal
# How it was run: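 Transfected HepG2 reporter cells, chemical treatment 24 h. RNA isolated, cDNA amplified with reporter-specific primers, products analysed by capillary electrophoresis. Endpoint fitted in both directions versus DMSO.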
# [4] = target: X-box-binding protein 1 (Homo sapiens) (UniProt P17861); assay: ATG_Xbp1_CIS: Attagene CIS-FACTORIAL HepG2 Assay for human X-box Binding Protein 1 (XBP1) (AID 2282972; active = hit-call score of the fitted dose curve at least 0.9, where 1 is the maximum; inactive = score below 0.9); settings: HepG2 XBP1 cis-element reporter, Attagene multiplex; actives raise or lower the signal
# Chain of X-box-binding protein 1 (Homo sapiens) (P17861 whole entry, looked up): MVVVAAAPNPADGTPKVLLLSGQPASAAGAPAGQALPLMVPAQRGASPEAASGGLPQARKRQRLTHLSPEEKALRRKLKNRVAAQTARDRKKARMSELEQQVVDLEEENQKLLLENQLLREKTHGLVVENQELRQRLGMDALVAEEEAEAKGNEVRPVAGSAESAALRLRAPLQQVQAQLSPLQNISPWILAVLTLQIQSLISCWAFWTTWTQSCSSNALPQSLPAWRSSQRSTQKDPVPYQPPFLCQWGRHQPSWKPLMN
# How it was run: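 Multiplexed cis-reporter readout in transfected HepG2 liver cells. Exposure lasted 24 hours. Activity in either direction was fitted against DMSO as negative control and baseline.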
# [5] = ATG_GAL4_TRANS: Attagene TRANS-FACTORIAL HepG2 Assay for GAL4 (Internal Marker) (AID 2282976); settings: HepG2 Attagene TRANS GAL4 internal marker reporter
# How it was run: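 Liver HepG2 line bearing multiplexed GAL4-UAS reporter constructs; 24 h chemical treatment. Transcripts were quantified as fluorescent fragments on capillary electrophoresis after RT-PCR and HpaI cut, with activity fitted upward from DMSO.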
# [6] = target: Glucocorticoid receptor (Homo sapiens) (UniProt P04150); assay: ATG_GR_TRANS: Attagene TRANS-FACTORIAL HepG2 Assay for human Glucocorticoid Receptor (GR) (AID 2282978); settings: HepG2 Attagene TRANS GR reporter, mRNA transcription;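 also: activators score as hits since higher reporter transcript over DMSO is fitted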
# Chain of Glucocorticoid receptor (Homo sapiens) (P04150 whole entry, looked up, the tested form may be a part): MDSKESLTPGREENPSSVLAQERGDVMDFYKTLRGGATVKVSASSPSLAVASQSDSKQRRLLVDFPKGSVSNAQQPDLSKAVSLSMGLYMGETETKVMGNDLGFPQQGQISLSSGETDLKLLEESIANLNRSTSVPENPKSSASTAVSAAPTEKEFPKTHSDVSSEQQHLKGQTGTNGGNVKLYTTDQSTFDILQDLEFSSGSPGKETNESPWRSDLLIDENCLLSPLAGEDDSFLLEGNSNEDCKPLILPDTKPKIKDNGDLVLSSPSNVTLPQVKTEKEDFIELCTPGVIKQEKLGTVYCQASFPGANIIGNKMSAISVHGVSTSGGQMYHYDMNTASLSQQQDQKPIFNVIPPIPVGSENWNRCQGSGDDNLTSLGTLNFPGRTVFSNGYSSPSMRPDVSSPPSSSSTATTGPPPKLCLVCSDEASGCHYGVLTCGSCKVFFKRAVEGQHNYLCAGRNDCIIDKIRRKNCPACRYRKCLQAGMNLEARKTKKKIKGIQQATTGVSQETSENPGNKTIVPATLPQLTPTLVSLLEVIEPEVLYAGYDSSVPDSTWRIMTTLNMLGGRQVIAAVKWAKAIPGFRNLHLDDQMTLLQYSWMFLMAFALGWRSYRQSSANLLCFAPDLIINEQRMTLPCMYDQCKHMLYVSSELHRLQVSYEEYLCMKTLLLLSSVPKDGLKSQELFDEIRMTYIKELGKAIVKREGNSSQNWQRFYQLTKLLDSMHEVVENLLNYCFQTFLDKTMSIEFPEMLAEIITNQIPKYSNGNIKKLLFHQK
# How it was run: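 Readout is reporter transcript from a chimeric GR-Gal4 acting on GAL4-UAS in transfected human HepG2 liver cells after 24 h exposure, quantified by RT-PCR and capillary electrophoresis. Activation fitted upward against DMSO.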
# [7] = target: Bile acid receptor (Homo sapiens) (UniProt Q96RI1); assay: ATG_FXR_TRANS: Attagene TRANS-FACTORIAL HepG2 Assay for Farnesoid X Receptor (FXR) (AID 2282979); settings: HepG2 Attagene TRANS FXR-GAL4 reporter transcription;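 also: hits raise reporter mRNA above DMSO so AC50 marks FXR activation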
# Chain of Bile acid receptor (Homo sapiens) (Q96RI1 whole entry, looked up, the tested form may be a part): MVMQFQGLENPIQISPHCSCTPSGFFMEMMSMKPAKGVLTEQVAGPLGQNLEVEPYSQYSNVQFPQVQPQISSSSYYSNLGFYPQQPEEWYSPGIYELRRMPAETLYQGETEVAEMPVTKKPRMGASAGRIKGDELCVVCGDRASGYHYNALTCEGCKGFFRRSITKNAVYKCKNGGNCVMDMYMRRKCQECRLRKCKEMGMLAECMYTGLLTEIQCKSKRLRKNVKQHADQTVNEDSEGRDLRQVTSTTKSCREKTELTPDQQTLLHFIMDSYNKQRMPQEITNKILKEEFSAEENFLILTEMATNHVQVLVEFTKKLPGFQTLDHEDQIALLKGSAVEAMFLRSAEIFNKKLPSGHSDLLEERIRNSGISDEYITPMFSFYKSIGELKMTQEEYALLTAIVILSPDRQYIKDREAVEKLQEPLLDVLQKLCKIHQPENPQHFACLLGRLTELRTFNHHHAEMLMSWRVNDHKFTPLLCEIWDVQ
# How it was run: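 After 24 h chemical treatment of transfected HepG2 cells, GAL4-UAS reporter transcripts driven by an exogenous FXR-GAL4 fusion were measured by RT-PCR and capillary electrophoresis. Increases over DMSO were fitted.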
# [8] = target: Hepatocyte nuclear factor 4-alpha (Homo sapiens) (UniProt P41235); assay: ATG_HNF4a_TRANS: Attagene TRANS-FACTORIAL HepG2 Assay for human Hepatocyte Nuclear Factor 4 alpha (HNF4a) (AID 2282982); settings: HepG2 HNF4a transactivation reporter, mRNA readout
# Chain of Hepatocyte nuclear factor 4-alpha (Homo sapiens) (P41235 whole entry, looked up, the tested form may be a part): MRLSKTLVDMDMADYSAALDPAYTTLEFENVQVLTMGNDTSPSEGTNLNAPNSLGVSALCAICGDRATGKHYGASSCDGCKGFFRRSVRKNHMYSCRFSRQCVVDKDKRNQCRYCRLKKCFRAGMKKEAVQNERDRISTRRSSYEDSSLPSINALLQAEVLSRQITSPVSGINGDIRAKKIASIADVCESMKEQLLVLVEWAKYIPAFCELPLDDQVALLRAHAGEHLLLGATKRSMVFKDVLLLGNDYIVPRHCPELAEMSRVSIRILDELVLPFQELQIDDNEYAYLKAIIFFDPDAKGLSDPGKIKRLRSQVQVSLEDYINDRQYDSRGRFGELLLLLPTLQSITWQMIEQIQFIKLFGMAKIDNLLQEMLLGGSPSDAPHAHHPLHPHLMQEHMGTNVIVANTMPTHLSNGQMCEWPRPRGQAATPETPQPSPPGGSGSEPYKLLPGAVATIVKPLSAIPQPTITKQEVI
# How it was run: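 Using HepG2 liver cells transfected with GAL4-UAS reporter units, chemical-induced mRNA increases were assessed after 24 hours. Fluorescent RT-PCR fragments were separated by capillary electrophoresis and compared with DMSO negative controls.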
# [9] = ATG_M_06_TRANS: Attagene TRANS-FACTORIAL HepG2 Assay for M06 Transcription Factor (Internal Marker) (AID 2282983); settings: HepG2 Attagene TRANS M06 internal marker reporter
# How it was run: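 Multi-reporter-transfected HepG2, 24 h treatment; reporter transcripts quantified via RT-PCR, primer-extension labelling and CE. DMSO-normalized gain-of-signal fit.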
# [10] = ATG_M_32_TRANS: Attagene TRANS-FACTORIAL HepG2 Assay for M32 Transcription Factor (Internal Marker) (AID 2282984); settings: HepG2 Attagene TRANS M32 internal marker reporter
# How it was run: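 Fluorescence-detected mRNA induction, HepG2 liver cells, 24 h after dosing. Multiple GAL4-UAS reporter units introduced by transient transfection; background-control endpoint analysed for gain of signal against DMSO.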
# [11] = target: Nuclear receptor subfamily 4 group A member 2 (Homo sapiens) (UniProt P43354); assay: ATG_NURR1_TRANS: Attagene TRANS-FACTORIAL HepG2 Assay for human Nuclear Receptor Related Protein 1 (NURR1) (AID 2282985); settings: HepG2 Attagene TRANS reporter, mRNA readout
# Chain of Nuclear receptor subfamily 4 group A member 2 (Homo sapiens) (P43354 whole entry, looked up, the tested form may be a part): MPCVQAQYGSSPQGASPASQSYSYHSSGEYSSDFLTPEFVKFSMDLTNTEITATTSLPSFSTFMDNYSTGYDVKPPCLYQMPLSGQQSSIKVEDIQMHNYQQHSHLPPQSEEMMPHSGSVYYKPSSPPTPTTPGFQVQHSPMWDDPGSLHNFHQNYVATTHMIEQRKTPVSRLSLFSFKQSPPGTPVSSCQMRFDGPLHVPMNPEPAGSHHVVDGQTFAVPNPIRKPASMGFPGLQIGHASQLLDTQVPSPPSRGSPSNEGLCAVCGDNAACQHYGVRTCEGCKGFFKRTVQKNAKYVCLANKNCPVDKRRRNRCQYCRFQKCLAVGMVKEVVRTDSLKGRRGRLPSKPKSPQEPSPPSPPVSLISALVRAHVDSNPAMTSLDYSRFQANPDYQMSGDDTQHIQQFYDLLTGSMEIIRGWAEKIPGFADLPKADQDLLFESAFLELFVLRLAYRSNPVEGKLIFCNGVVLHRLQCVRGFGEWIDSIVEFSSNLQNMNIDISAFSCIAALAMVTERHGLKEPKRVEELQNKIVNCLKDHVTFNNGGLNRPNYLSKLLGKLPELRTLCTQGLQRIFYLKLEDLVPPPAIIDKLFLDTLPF
# How it was run: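 Chimeric NR-Gal4 proteins were expressed in human HepG2 cells bearing GAL4-UAS reporter units, and induced reporter mRNA was quantified 24 h post-dosing by RT-PCR and capillary electrophoresis.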
# [12] = target: Transcriptional activator Myb (Homo sapiens) (UniProt P10242); assay: ATG_Myb_CIS: Attagene CIS-FACTORIAL HepG2 Assay for human Myeloblastosis (Myb) Proto-Oncogene Transcription Factor (AID 2282986; active = hit-call score of the fitted dose curve at least 0.9, where 1 is the maximum; inactive = score below 0.9); settings: HepG2 Attagene CIS-FACTORIAL Myb reporter transcription; actives raise or lower the signal
# Chain of Transcriptional activator Myb (Homo sapiens) (P10242 whole entry, looked up): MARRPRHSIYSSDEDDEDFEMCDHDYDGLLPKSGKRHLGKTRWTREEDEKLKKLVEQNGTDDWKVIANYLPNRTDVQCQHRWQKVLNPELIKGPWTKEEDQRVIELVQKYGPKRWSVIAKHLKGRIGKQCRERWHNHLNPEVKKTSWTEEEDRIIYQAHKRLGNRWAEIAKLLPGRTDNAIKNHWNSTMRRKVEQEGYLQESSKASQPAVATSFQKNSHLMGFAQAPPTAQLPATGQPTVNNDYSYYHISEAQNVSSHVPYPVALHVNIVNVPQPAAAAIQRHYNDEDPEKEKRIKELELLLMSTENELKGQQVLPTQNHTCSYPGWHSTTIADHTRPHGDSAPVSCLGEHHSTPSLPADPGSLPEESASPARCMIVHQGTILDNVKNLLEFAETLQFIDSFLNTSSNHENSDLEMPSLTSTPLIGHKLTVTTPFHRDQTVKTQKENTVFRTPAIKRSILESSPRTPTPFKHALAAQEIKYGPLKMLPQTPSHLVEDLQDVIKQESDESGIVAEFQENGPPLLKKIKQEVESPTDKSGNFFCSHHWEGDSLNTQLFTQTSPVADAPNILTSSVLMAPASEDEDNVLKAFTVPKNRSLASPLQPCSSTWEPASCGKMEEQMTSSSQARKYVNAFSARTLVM
# How it was run: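 Reporter mRNA is quantified by RT-PCR and capillary electrophoresis 24 h after dosing HepG2 cells transfected with cis-regulated reporter units, which track endogenous transcription factor activity. Gain and loss of signal are fitted versus DMSO baseline.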
# [13] = target: Oxysterols receptor LXR-alpha (Homo sapiens) (UniProt Q13133); assay: ATG_LXRa_TRANS: Attagene TRANS-FACTORIAL HepG2 Assay for human Liver X Receptor alpha (LXRa) (AID 2282980); settings: HepG2 Attagene TRANS reporter, LXRa transactivation
# Chain of Oxysterols receptor LXR-alpha (Homo sapiens) (Q13133 whole entry, looked up, the tested form may be a part): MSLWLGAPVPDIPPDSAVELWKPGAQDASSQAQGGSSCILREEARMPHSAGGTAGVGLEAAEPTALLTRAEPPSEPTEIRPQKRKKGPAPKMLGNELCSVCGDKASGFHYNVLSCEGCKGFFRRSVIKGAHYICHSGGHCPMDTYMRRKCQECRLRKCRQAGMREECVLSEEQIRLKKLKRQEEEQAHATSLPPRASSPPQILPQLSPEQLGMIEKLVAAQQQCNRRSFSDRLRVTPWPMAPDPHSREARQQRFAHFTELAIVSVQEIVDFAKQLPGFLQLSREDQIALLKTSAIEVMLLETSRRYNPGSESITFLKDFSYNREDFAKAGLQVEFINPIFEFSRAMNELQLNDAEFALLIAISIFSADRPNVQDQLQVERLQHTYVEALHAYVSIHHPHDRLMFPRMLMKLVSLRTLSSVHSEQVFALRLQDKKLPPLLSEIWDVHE
# How it was run: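 In this multiplexed TRANS system, compounds act on HepG2 cells carrying GAL4-UAS reporter units and a receptor-GAL4 fusion for 24 h. Induced reporter RNA is amplified, fluorescently labelled and sized by capillary electrophoresis, with DMSO as baseline.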
# [14] = target: Oxysterols receptor LXR-beta (Homo sapiens) (UniProt P55055); assay: ATG_LXRb_TRANS: Attagene TRANS-FACTORIAL HepG2 Assay for human Liver X Receptor beta (LXRb) (AID 2282981); settings: HepG2 Attagene TRANS GAL4-LXRb reporter, mRNA
# Chain of Oxysterols receptor LXR-beta (Homo sapiens) (P55055 whole entry, looked up, the tested form may be a part): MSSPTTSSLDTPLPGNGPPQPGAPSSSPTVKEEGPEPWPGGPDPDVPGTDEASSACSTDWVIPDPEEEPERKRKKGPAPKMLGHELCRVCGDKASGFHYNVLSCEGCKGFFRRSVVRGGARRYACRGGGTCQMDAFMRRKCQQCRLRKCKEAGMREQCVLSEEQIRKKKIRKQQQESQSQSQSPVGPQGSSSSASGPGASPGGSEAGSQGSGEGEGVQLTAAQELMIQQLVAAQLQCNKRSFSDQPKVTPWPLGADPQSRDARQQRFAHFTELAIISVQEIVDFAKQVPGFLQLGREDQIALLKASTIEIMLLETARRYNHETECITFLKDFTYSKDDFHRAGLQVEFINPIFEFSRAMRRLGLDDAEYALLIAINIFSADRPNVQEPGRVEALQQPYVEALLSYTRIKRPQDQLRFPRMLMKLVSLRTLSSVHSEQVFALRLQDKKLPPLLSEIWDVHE
# How it was run: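 Liver-derived HepG2 cells transfected with Gal4-responsive reporters were dosed for 24 h. Activation was scored as rise in reporter mRNA, by RT-PCR and capillary electrophoresis, above DMSO baseline.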
# [15] = target: Nuclear respiratory factor 1 (Homo sapiens) (UniProt Q16656); assay: ATG_NRF1_CIS: Attagene CIS-FACTORIAL HepG2 Assay for human Nuclear Respiratory Factor 1 (NRF1) Orphan Gene (AID 2282987; active = hit-call score of the fitted dose curve at least 0.9, where 1 is the maximum; inactive = score below 0.9); settings: HepG2 NRF1 cis-element reporter, Attagene multiplex; actives raise or lower the signal
# Chain of Nuclear respiratory factor 1 (Homo sapiens) (Q16656 whole entry, looked up): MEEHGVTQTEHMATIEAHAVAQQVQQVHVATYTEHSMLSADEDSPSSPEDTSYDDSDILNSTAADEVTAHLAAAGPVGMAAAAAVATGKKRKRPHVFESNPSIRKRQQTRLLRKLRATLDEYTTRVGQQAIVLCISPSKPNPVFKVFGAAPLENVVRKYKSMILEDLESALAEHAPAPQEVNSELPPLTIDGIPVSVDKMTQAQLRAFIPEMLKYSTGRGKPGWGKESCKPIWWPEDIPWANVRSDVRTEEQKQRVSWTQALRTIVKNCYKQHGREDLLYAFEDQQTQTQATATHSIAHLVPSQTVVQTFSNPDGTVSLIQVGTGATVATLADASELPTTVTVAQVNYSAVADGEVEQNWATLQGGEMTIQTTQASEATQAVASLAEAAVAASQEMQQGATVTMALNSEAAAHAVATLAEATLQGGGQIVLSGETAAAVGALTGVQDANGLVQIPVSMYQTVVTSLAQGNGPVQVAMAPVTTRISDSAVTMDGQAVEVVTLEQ
# How it was run: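 Endogenous NRF1-driven reporter transcription in transfected HepG2 cells after 24 h treatment. Readout: RT-PCR products, 6-FAM labelled and resolved by capillary electrophoresis; changes fitted both directions relative to DMSO.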
# [16] = target: Estrogen-related receptor gamma (Homo sapiens) (UniProt P62508); assay: ATG_ERRg_TRANS: Attagene TRANS-FACTORIAL HepG2 Assay for human Estrogen-Related Receptor gamma (ERRg) (AID 2282977); settings: HepG2 Attagene TRANS reporter, ERRg transactivation;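 also: hits increase reporter signal over DMSO so potencies reflect activators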
# How it was run: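 Readout: fluorescent reporter-mRNA fragments resolved by capillary electrophoresis after RT-PCR and HpaI cut. Cells: transiently transfected HepG2 carrying GAL4-UAS reporters driven by exogenous NR-Gal4 chimeras, dosed 24 h. Activity fitted upward relative to DMSO baseline.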
SMILES,outcome [1],outcome [2],outcome [3],outcome [4],outcome [5],outcome [6],outcome [7],outcome [8],outcome [9],outcome [10],outcome [11],outcome [12],outcome [13],outcome [14],AC50 [15],outcome [15],AC50 [4],AC50 [11],AC50 [3],outcome [16]
CCCCC1CCC(O)CC1 (stereo unspecified),inactive,inactive,inactive,inactive,inactive,inactive,inactive,inactive,inactive,inactive,inactive,inactive,–,–,–,–,–,–,–,–
[Cl][Au]([Cl])[Cl],inactive,inactive,inactive,inactive,–,–,inactive,inactive,inactive,inactive,inactive,inactive,inactive,inactive,147 µM (active),–,–,–,–,–
CCC(C)=O,inactive,inactive,inactive,inactive,inactive,inactive,inactive,inactive,inactive,–,–,inactive,–,inactive,–,inactive,–,–,–,–
C=C(C)[C@H]1CC=C(C)C(=O)C1,inactive,inactive,inactive,inactive,–,inactive,–,inactive,inactive,inactive,–,inactive,inactive,inactive,–,inactive,–,–,–,–
CSc1c(Cl)c(Cl)c(Cl)c(Cl)c1Cl,inactive,inactive,inactive,–,–,inactive,inactive,–,inactive,inactive,–,inactive,inactive,inactive,169 µM (active),–,136 µM (active),26.9 µM (active),–,–
OCCOCCN1CCN(C2=Nc3ccccc3Sc3ccccc32)CC1,inactive,inactive,–,inactive,inactive,–,inactive,–,inactive,inactive,inactive,inactive,inactive,inactive,–,inactive,–,–,19.5 µM (active),–
C=C(C)C1CC=C(C)C(=O)C1 (stereo unspecified),inactive,inactive,inactive,inactive,–,–,–,inactive,inactive,–,–,inactive,–,inactive,–,–,–,–,–,–
CCc1cc(Cc2cc(CC)cc(C(C)(C)C)c2O)c(O)c(C(C)(C)C)c1,inactive,inactive,–,–,–,inactive,inactive,inactive,inactive,–,–,inactive,inactive,inactive,–,inactive,16.9 µM (active),–,4.77 µM (active),inactive
O=C1OC2(c3ccccc31)c1ccc(O)c(Br)c1Oc1c2ccc(O)c1Br,inactive,inactive,–,inactive,–,inactive,–,inactive,inactive,inactive,inactive,inactive,inactive,inactive,–,–,–,–,27.3 µM (active),–
CCOc1ccccc1O,inactive,inactive,inactive,inactive,inactive,–,–,inactive,inactive,inactive,inactive,inactive,–,inactive,–,–,–,–,–,–
CC(C)(C)OC(=O)c1ccc(O)cc1,inactive,inactive,–,–,–,inactive,inactive,inactive,inactive,–,inactive,inactive,inactive,inactive,–,–,70.3 µM (active),–,45.4 µM (active),–
